{
  "source": "PubChem BioAssay (NCATS)",
  "note": "Inconclusive results are not listed. Where a call stands in place of a potency, no number is given. Active and inactive are the calls of the source. Calls come from the whole dose curve; as a rule, active = well fitted curve in the direction sought with a large enough effect; inconclusive = small, poorly fitted or top-dose-only effect, or another doubt; inactive = no such curve, though single readings can be large; an effect the other way counts as inactive or inconclusive. Potency is the fitted concentration of half-maximal effect.",
  "data": [
    {"experiment": "S16 Schwann cell viability assay (CellTiter-Glo assay) (AID 624031); note: nearly all actives have a fitted effect of over 70% in size", "settings": "S16 rat Schwann cells viability, 24 h; series mostly up to 57.5 µM", "procedure,_shortened": "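This viability control uses native rat S16 Schwann cells grown in DMEM plus 10% FBS. After a 24 h compound treatment at 37 °C, CellTiter-Glo luminescence reports ATP content, scaled against DMSO-treated and cell-free wells.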", "values": [
      {"molecule": "Cc1cc(NS(=O)(=O)c2ccc(N)cc2)nc(C)n1", "Potency": "inactive"},
      {"molecule": "O=C(Nc1ccc([N+](=O)[O-])cc1)Nc1ccc([N+](=O)[O-])cc1", "Potency": "inactive"},
      {"molecule": "COc1ccc(CN(CCN(C)C)c2ncccn2)cc1", "Potency": "inactive"},
      {"molecule": "O=C1C(=O)c2ccccc2C(O)=C1C1CCC(c2ccc(Cl)cc2)CC1", "note": "(configuration not stated)", "Potency": "inactive"},
      {"molecule": "CCCc1ncc(C[n+]2ccccc2C)c(N)n1", "Potency": "inactive"},
      {"molecule": "CCOC(=O)C(C#N)=C(c1ccccc1)c1ccccc1", "Potency": "inactive"},
      {"molecule": "CNCCc1ccccn1", "Potency": "inactive"},
      {"molecule": "O=C(O)CCC(=O)Nc1ccc(S(=O)(=O)Nc2nccs2)cc1", "Potency": "inactive"},
      {"molecule": "Cc1cc(C)cc(OCC2CNC(=O)O2)c1", "note": "(configuration not stated)", "Potency": "inactive"},
      {"molecule": "COP(=O)(OC)OC(c1ccc(Cl)cc1)P(=O)(OC)OC", "note": "(configuration not stated)", "Potency": "inactive"},
      {"molecule": "CCc1ccc(C(=O)C(C)CN2CCCCC2)cc1", "note": "(configuration not stated)", "Potency": "inactive"},
      {"molecule": "CC(C)[N+](C)(C)CC(O)COc1cccc2ccccc12", "note": "(configuration not stated)", "Potency": "inactive"},
      {"molecule": "Cc1c[nH]c2ccccc12", "Potency": "inactive"},
      {"molecule": "O=C1C(O)=C(O)C(=O)C(O)=C1O", "Potency": "inactive"},
      {"molecule": "CCc1oc2ccccc2c1C(=O)c1cc(Br)c(O)c(Br)c1", "Potency": "inactive"},
      {"molecule": "Cn1c(=O)c2[nH]c(Br)nc2n(C)c1=O", "Potency": "inactive"},
      {"molecule": "Cc1cccc(C)c1NC(=O)CN1CCCC1", "Potency": "inactive"},
      {"molecule": "O=C(O)Cc1csc(-c2ccc(Cl)cc2)n1", "Potency": "inactive"},
      {"molecule": "COc1cc(NS(=O)(=O)c2ccc(N)cc2)ncn1", "Potency": "inactive"},
      {"molecule": "CC(=O)NCCCCCC(=O)O", "Potency": "inactive"},
      {"molecule": "NS(=O)(=O)c1cc(C(=O)O)cc(N2CCCC2)c1Oc1ccccc1", "Potency": "inactive"},
      {"molecule": "CCN(CC)CCNC(=O)c1cc(Br)c(N)cc1OC", "Potency": "inactive"},
      {"molecule": "COc1cc(C(=S)N2CCOCC2)ccc1O", "Potency": "inactive"},
      {"molecule": "CCOC(=O)c1ccc(N)cc1", "Potency": "inactive"},
      {"molecule": "CCN(CC)CCOC(=O)C1(c2ccccc2)CCCC1", "Potency": "inactive"},
      {"molecule": "COc1cc(C)nc(-n2nc(C)cc2OC)n1", "Potency": "inactive"},
      {"molecule": "CCC(C(=O)OCCOCCN(CC)CC)c1ccccc1", "note": "(configuration not stated)", "Potency": "inactive"},
      {"molecule": "c1ccc(-c2nc[nH]c2-c2ccccc2)cc1", "Potency": "inactive"},
      {"molecule": "CCN1/C(=C/C=C/c2sc3ccccc3[n+]2CC)Sc2ccccc21", "Potency": "4.05 µM (active)"},
      {"molecule": "O=S(=O)(O)c1ccc(O)cc1", "Potency": "inactive"},
      {"molecule": "COc1cc(O)c(C(=O)c2ccccc2)cc1S(=O)(=O)O", "Potency": "inactive"},
      {"molecule": "CCN(CC)CCOc1ccc2c(c1)C(=O)c1cc(OCCN(CC)CC)ccc1-2", "Potency": "inactive"},
      {"molecule": "O=C(O)CCNC(=O)c1ccccc1", "Potency": "inactive"},
      {"molecule": "CC(=O)O[C@]1(C(C)=O)CC[C@H]2[C@@H]3C=C(Cl)C4=CC(=O)CC[C@]4(C)[C@H]3CC[C@@]21C", "Potency": "inactive"},
      {"molecule": "CCOc1cc(OCC)c(C(=O)CCC(=O)O)cc1OCC", "Potency": "inactive"},
      {"molecule": "CC(=O)OCC(=O)[C@H]1CC[C@H]2[C@@H]3CCC4=CC(=O)CC[C@]4(C)[C@H]3CC[C@]12C", "Potency": "inactive"},
      {"molecule": "CC1=C(C(=O)O)N2C(=O)[C@@H](NC(=O)[C@H](N)c3ccccc3)[C@H]2SC1", "Potency": "inactive"},
      {"molecule": "CC(=O)Nc1ccc(OCC(O)CNC(C)C)cc1", "note": "(configuration not stated)", "Potency": "inactive"}
    ]},
    {"experiment": "S16 Schwann cell PMP22 intronic element firefly luciferase assay (AID 624032); note: nearly all actives have a fitted effect of over 30% in size", "settings": "S16 rat Schwann cells, PMP22 element FLuc, 24 h; series mostly up to 57.5 µM", "procedure,_shortened": "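Rat S16 Schwann cells stably carrying firefly luciferase driven by a PMP22 intronic element, in 10% FBS, treated 24 h at 37 C. ONE-Glo luminescence normalized to PTC124 control and DMSO (0%); curves classed by r2, magnitude and activity.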", "values": [
      {"molecule": "Cc1cc(NS(=O)(=O)c2ccc(N)cc2)nc(C)n1", "Potency": "inactive"},
      {"molecule": "COc1ccc(CN(CCN(C)C)c2ncccn2)cc1", "Potency": "inactive"},
      {"molecule": "CCc1ccc(C(=O)C(C)CN2CCCCC2)cc1", "note": "(configuration not stated)", "Potency": "inactive"},
      {"molecule": "O=C1C(O)=C(O)C(=O)C(O)=C1O", "Potency": "inactive"},
      {"molecule": "NS(=O)(=O)c1cc(C(=O)O)cc(N2CCCC2)c1Oc1ccccc1", "Potency": "inactive"},
      {"molecule": "CCOC(=O)c1ccc(N)cc1", "Potency": "inactive"},
      {"molecule": "COc1cc(C)nc(-n2nc(C)cc2OC)n1", "Potency": "inactive"},
      {"molecule": "CCC(C(=O)OCCOCCN(CC)CC)c1ccccc1", "note": "(configuration not stated)", "Potency": "inactive"},
      {"molecule": "c1ccc(-c2nc[nH]c2-c2ccccc2)cc1", "Potency": "inactive"},
      {"molecule": "O=S(=O)(O)c1ccc(O)cc1", "Potency": "inactive"},
      {"molecule": "CCN(CC)CCOc1ccc2c(c1)C(=O)c1cc(OCCN(CC)CC)ccc1-2", "Potency": "8.09 µM (active)"},
      {"molecule": "CC(=O)OCC(=O)[C@H]1CC[C@H]2[C@@H]3CCC4=CC(=O)CC[C@]4(C)[C@H]3CC[C@]12C", "Potency": "inactive"},
      {"molecule": "CC1=C(C(=O)O)N2C(=O)[C@@H](NC(=O)[C@H](N)c3ccccc3)[C@H]2SC1", "Potency": "inactive"},
      {"molecule": "CC(=O)Nc1ccc(OCC(O)CNC(C)C)cc1", "note": "(configuration not stated)", "Potency": "inactive"}
    ]}
  ]
}
